# Data: paper PMC5540273 (PLoS ONE, 2017)
# Experiments:
# Conditions in all cases: concentration: 1 μM, replicates: in singlicate; n = 1
# CSF1R = tested on: CSF1R
# CSK = tested on: CSK
# CSNK1A1L = tested on: CSNK1A1L
# CSNK1A1 = tested on: CSNK1A1
# CSNK1D = tested on: CSNK1D
# CSNK1E = tested on: CSNK1E
# CSNK1G1 = tested on: CSNK1G1
# CSNK1G2 = tested on: CSNK1G2
# CSNK1G3 = tested on: CSNK1G3
# CSNK2A1 = tested on: CSNK2A1
# CSNK2A2 = tested on: CSNK2A2
# CTK = tested on: T1, CTK
# T1 construct: gene MATK
# DAPK1 = tested on: DAPK1
# DAPK2 = tested on: DAPK2
# DAPK3 = tested on: DAPK3
# DCAMKL1 = tested on: T2, DCAMKL1
# T2 construct: gene DCLK1
# DCAMKL2 = tested on: T3, DCAMKL2
# T3 construct: gene DCLK2
# DCAMKL3 = tested on: T4, DCAMKL3
# T4 construct: gene DCLK3
# DDR1 = tested on: DDR1
# DDR2 = tested on: DDR2
# 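Further: KINOMEscan kinase panel screen.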
Compound,%Inh (CSF1R) [%],%Inh (CSK) [%],%Inh (CSNK1A1L) [%],%Inh (CSNK1A1) [%],%Inh (CSNK1D) [%],%Inh (CSNK1E) [%],%Inh (CSNK1G1) [%],%Inh (CSNK1G2) [%],%Inh (CSNK1G3) [%],%Inh (CSNK2A1) [%],%Inh (CSNK2A2) [%],%Inh (CTK) [%],%Inh (DAPK1) [%],%Inh (DAPK2) [%],%Inh (DAPK3) [%],%Inh (DCAMKL1) [%],%Inh (DCAMKL2) [%],%Inh (DCAMKL3) [%],%Inh (DDR1) [%],%Inh (DDR2) [%]
CCC(=O)c1c(-c2ccccc2)c2cc(Cl)ccc2c(=O)n1Cc1cc(S(C)(=O)=O)n(CC(N)=O)n1,0,4,0,0,0,0,0,0,0,0,4,0,0,0,6,24,2,0,0,0
O=C(Nc1n[nH]c2nc(-c3ccccc3)c(Br)cc12)C1CC1 [SB-708998],0,0,0,6,0,0,10,2,15,6,4,0,0,0,0,0,0,0,23,9
CC(C)(C)c1ccc(C(=O)Nc2cn3cc(-c4ccccc4)ccc3n2)cc1,0,0,0,0,0,28,0,8,20,15,75,0,9,0,0,33,0,21,4,28
CN1C(=O)C(Nc2cc(Cl)c(O)c(Cl)c2)=C(c2ccc(Cl)cc2)C1=O [SB-404321],0,0,0,0,0,0,0,0,6,0,0,52,0,0,0,0,0,0,0,10
CCC(=O)c1c(-c2ccccc2)c2cc(Cl)ccc2c(=O)n1Cc1cc(C(=O)NC2CC2)n(C)n1,9,0,0,11,0,0,0,0,0,0,3,17,14,0,0,12,0,0,26,29
OCCCNc1nccc(-c2c(-c3cccc(C(F)(F)F)c3)nn3cc(C(F)(F)F)ccc23)n1 [GW630813],0,0,0,0,36,54,0,0,13,0,27,0,0,0,3,40,0,0,15,40
O=C1NC(=O)C(c2ccccc2)=C1Nc1cccc(O)c1 [SB-390534],10,0,8,19,0,16,0,0,8,0,0,4,0,0,0,6,0,0,0,0
COC(=O)c1c(-c2ccccc2)c2cc(Br)ccc2c(=O)n1Cc1ccc(S(C)(=O)=O)cc1,16,0,9,30,9,0,7,13,0,0,42,35,0,11,7,24,0,0,29,17
C[C@@H]1CC[C@H](C(=O)NC2CCCCC2)CN1c1cc(-c2ccc3c(N)n[nH]c3c2)nc(N)n1 [GSK2291363],26,0,12,0,17,24,14,3,30,21,0,0,18,47,35,14,24,0,0,3
Cl.c1ccc(Cn2cnc3cc(Nc4ncnc5ccccc45)ccc32)cc1 [GW272142],4,64,11,0,16,42,1,1,27,0,0,0,0,0,22,4,20,0,5,14
COc1ccc(-c2cc3c(C)nc(N)nc3n([C@H]3CC[C@H](O)CC3)c2=O)cn1,0,0,0,13,0,0,0,0,0,0,0,0,0,0,1,0,0,0,0,0
